Shown are actives, neighbours in structure and some others; about 3.5% of the full set was active somewhere.
Pf apPOL block = Pf-apPOL DNA polymerase inhibition; Recombinant Pf-apPOL, molecular beacon fluorescence, 1.5 h; hit rate 0.25% among 210,000; inhibition, % at 10 µM
mHTT CaM bind = disrupts binding of mutant huntingtin to calmodulin | AlphaScreen His-mHTT/GST-CaM binding, luminescence | inhibition, % at 15 µM | hit rate 3.6% among 190,000
Of the large screens only hits and unclear results are named; the others gave an inactive call. Rule as the data show it: active = inhibition above about 50%; inactive = the rest.

COc1ccccc1N1CCN(CC(O)COc2ccc(C)c(C)c2)CC1 (stereo not drawn)	none
O=c1cc(-c2ccc([N+](=O)[O-])cc2)nc2c(-c3ccc(Cl)cc3)c[nH]n12	mHTT CaM bind 54.5
COc1ccc(N=C2C(=O)N3c4c(cc(C)cc42)C(C)=CC3(C)C)cc1	mHTT CaM bind 72
CC1=C(C(=O)Nc2cccc(C(F)(F)F)c2)C(c2ccncc2)C2=C(CCCC2=O)N1 (stereo not drawn)	none
CCSc1nccc(=O)[nH]1	none
O=C(Cc1cccs1)Nc1cccc(C(=O)c2ccccc2)c1	none
COCCn1cc2c3c(cccc31)CN(C(=O)NCc1ccccc1)CC2	none
COc1ccc(NC(=O)c2nc(C)oc2C)cc1F	none
COc1ccc(CN2CCC(C(=O)NCc3ccccc3Cl)CC2)c(OC)c1	none
CS(=O)(=O)c1ccc(N2CC(c3nnc(NC(=O)c4cccs4)o3)CC2=O)cc1 (stereo not drawn)	mHTT CaM bind 53
O=C1N/C(=C\c2ccc(F)cc2)C(=O)N1Cc1ccc(Br)cc1	none
CCCc1c(C)nc2c(C(=O)NC3CCCCC3)c[nH]n2c1=O	none
CC(=O)Nc1nnc(SCc2cc(=O)c(OC(=O)c3ccco3)co2)s1	none
CCOc1ccc(N2C(=O)CC(NCc3ccc(F)cc3)C2=O)cc1 (stereo not drawn)	none
CCc1ccc(C2(O)CC(C(F)(F)F)=NN2C(=O)c2cccc(Br)c2)cc1 (stereo not drawn)	none
CC(C)(C)n1nc2c(c1NC(=O)c1ccco1)CS(=O)C2 (stereo not drawn)	none
C[C@@H]1C(c2cccc(Cl)c2)=NN(c2ccccc2)[C@H]1C(=O)N1CCOC1=O	none
N#Cc1c(C(F)(F)F)cc(-c2ccccc2)nc1SCCC(N)=O	none
Cc1nc2n(c(=O)c1C)CCN2CC(=O)NCc1ccccc1Cl	none
COc1ccc(C2/C=C\CN[C@@H](Cc3ccccc3)C(=O)N2Cc2ccc(F)cc2)cc1 (stereo partly drawn)	mHTT CaM bind 64
O=C1OCCN1C(=O)[C@H]1[C@H](c2ccc([N+](=O)[O-])cc2)C(c2ccc(F)cc2)=NN1c1ccccc1	mHTT CaM bind 54
Cc1ccc([N+](=O)[O-])cc1N1C(=O)C2C3C=CC(O3)C2C1=O (stereo not drawn)	none
NNc1nnc2c(n1)[nH]c1ccc(Br)cc12	mHTT CaM bind 66.7
Cc1noc(-c2cccs2)c1C(=O)NCCc1ccc(F)cc1	none
CCCn1c(C2CCN(C(=O)Nc3ccc(F)cc3)C2)nc2cccnc21 (stereo not drawn)	none
CCOc1ccc(NC(=O)c2c(NCc3ccccn3)sc3c2CCC3)cc1	mHTT CaM bind 59
COc1ccc2nc(SCC(=O)c3ccc(Cl)cc3)[nH]c2c1	none
O=C(c1ccccc1)N1CCC(CCNS(=O)(=O)c2cccc(Cl)c2)CC1	mHTT CaM bind 50
COc1cccc2c1OC1(CCC(C)CC1)N1N=C(c3ccco3)CC21 (stereo not drawn)	none
Cc1nc2c(SCC(=O)Nc3ccc4c(c3)OCO4)nnc(-c3ccccc3)c2s1	none
Cc1csc(NC(=O)CN2CCN(CC(=O)c3ccco3)CC2)n1	none
O=C1C=CC(=NS(=O)(=O)c2ccc(F)cc2)C=C1	mHTT CaM bind 50
Cc1noc(-c2ccccc2Cl)c1C(=O)NCc1cccc(Cl)c1	none
COC(CNC(=O)CCNC(=O)c1ccc(Br)o1)OC	none
CC(C)CC1C(=O)N(Cc2cn(Cc3ccco3)nn2)CCS(=O)(=O)N1Cc1ccc(-c2ccccc2)cc1 (stereo not drawn)	mHTT CaM bind 67.8
COCCCNC(=O)C1CCN(Cc2ccc(C)o2)CC1	none
CC(=O)N1CCC2(CC1)SCC(=O)N2c1ccc(C)cc1	none
O=C(c1cccs1)N1CCCC(c2ccnc(Nc3ccccc3F)n2)C1 (stereo not drawn)	none
c1cc2c3c(cccc3c1)NC1(CCCCCC1)N2	mHTT CaM bind 53 (no result: Pf apPOL block)
COc1ccc(C2CC(c3ccc(C)cc3)Nc3ncnn32)c(OC)c1OC (stereo not drawn)	none
O=C1C[C@@H]2CCN3C(=O)CCC[C@@H]([C@H]23)[C@@H]1Cc1ccccc1	none
COc1ccc(NC(=O)c2c(NC(=O)CNCc3ccco3)sc3c2CCC3)cc1	none
Cc1ccc(CC(=O)Nc2c(C)nc3sccn3c2=O)cc1	none
COc1ccc(-c2[nH]nc3c2C2(C(=O)N(CC(=O)O)c4ccccc42)C(C#N)=C(N)O3)cc1 (stereo not drawn)	Pf apPOL block 72
CC(=O)c1ccc(NC2OC(=O)c3ccccc32)cc1 (stereo not drawn)	none
COc1ccc(-c2ncc3c(n2)CCN(C(=O)Nc2ccccc2C)C3)cc1	none
CCN1c2cc(C)ccc2-n2cccc2C12CCN(C(=O)Nc1ccccc1C)CC2	none
COc1ccc(OC)c(C=C2Oc3cc(OC)ccc3C2=O)c1	none
Cc1ccc(OC(=O)OCC(C)C)c(Br)c1	none
COc1ccccc1CNC(=O)CN(c1ccc(Oc2ccccc2)cc1)S(C)(=O)=O	none
COc1ccc(C2CC(C(F)(F)F)n3ncc(C(=O)Nc4ccc(C)cc4C)c3N2)cc1OC (stereo not drawn)	none
COc1cc(OC)cc(C(=O)Nc2ccc(S(N)(=O)=O)cc2)c1	none
COc1ccc(Cl)cc1C(=O)Nc1nc2ccc(S(C)(=O)=O)cc2s1	none
Cc1ccc(C=C2Oc3c(ccc(O)c3CN3CCCC3)C2=O)cc1	none
Cc1cc(NC(=O)c2ccc(-n3ccnc3)nn2)no1	mHTT CaM bind 54
CC1(C)S[C@@H]2[C@H](NC(=O)COc3ccccc3)C(=O)N2[C@H]1C(=O)OCc1cccc2cccnc12	mHTT CaM bind 51
Nc1ccc2nc(-c3ccc(-c4nc5ccc(N)cc5[nH]4)cc3)[nH]c2c1	Pf apPOL block 68
O=C1CCC[C@H]2C[C@H](NCCc3ccncc3)CC[C@]23CCCN13	mHTT CaM bind 77
CC1(C(=O)NCc2ccccc2)CCCN(S(=O)(=O)c2ccc(F)c(Cl)c2)C1 (stereo not drawn)	mHTT CaM bind 65.6
COc1cc(/C=C2/SC(=Nc3ccccc3)NC2=O)ccc1OCC#N	mHTT CaM bind 54
COc1ccc(Br)cc1/C=C1N=C(/C=C/c2ccc(C)cc2)OC/1=O	none
CC=Cc1ccc(OCC(O)CN2CCN(C)CC2)c(OC)c1 (stereo not drawn)	none
Nc1ncnc(Nc2ccccc2N=Cc2ccccc2O)c1[N+](=O)[O-]	none
CCOc1ccccc1CN1CCc2nc(Nc3cc(OC)ccc3OC)ncc2C1	mHTT CaM bind 63
Cn1c(C2CCN(C(=O)Nc3cc(F)c(F)c(F)c3)CC2)cc(=O)n2nccc12	none
Cc1ccc2n1CCN(C(=O)Nc1cccc(C(F)(F)F)c1)C2C(C)C (stereo not drawn)	mHTT CaM bind 74
O=C(c1ccccc1)N1CCCC2(CC(c3ccc(Cl)cc3)=CO2)C1 (stereo not drawn)	mHTT CaM bind 100
O=C(c1ccco1)N1CCCC(c2ccnc(-c3ccccc3)n2)C1 (stereo not drawn)	mHTT CaM bind 61
COc1ccc(NCc2ccc([N+](=O)[O-])s2)c(OC)c1	mHTT CaM bind 66.9
O=c1oc2ccc(Br)cc2cc1-c1nc2ccccc2[nH]1	Pf apPOL block 82.9
